# Data: publication PMC4336329 (PLoS ONE, 2015)
# The campaign covered roughly 310,000 compounds. About 14,000 (4.5%) showed an effect of 50% or more. The effect is printed as a negative number. Many of the other results were omitted from the sample, so strong results are more common in it than they were.
# Molecular target: human ether-à-go-go-related gene (hERG) potassium channel (human, UniProt Q12809)
# Test: primary screen, population patch clamp on CHO cells stably expressing hERG; higher = less effect of the substance
# 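Also: peak tail current of the secondary pulse compared with the same well before compound.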
# Chain of human ether-à-go-go-related gene (hERG) potassium channel (Q12809 whole entry, looked up): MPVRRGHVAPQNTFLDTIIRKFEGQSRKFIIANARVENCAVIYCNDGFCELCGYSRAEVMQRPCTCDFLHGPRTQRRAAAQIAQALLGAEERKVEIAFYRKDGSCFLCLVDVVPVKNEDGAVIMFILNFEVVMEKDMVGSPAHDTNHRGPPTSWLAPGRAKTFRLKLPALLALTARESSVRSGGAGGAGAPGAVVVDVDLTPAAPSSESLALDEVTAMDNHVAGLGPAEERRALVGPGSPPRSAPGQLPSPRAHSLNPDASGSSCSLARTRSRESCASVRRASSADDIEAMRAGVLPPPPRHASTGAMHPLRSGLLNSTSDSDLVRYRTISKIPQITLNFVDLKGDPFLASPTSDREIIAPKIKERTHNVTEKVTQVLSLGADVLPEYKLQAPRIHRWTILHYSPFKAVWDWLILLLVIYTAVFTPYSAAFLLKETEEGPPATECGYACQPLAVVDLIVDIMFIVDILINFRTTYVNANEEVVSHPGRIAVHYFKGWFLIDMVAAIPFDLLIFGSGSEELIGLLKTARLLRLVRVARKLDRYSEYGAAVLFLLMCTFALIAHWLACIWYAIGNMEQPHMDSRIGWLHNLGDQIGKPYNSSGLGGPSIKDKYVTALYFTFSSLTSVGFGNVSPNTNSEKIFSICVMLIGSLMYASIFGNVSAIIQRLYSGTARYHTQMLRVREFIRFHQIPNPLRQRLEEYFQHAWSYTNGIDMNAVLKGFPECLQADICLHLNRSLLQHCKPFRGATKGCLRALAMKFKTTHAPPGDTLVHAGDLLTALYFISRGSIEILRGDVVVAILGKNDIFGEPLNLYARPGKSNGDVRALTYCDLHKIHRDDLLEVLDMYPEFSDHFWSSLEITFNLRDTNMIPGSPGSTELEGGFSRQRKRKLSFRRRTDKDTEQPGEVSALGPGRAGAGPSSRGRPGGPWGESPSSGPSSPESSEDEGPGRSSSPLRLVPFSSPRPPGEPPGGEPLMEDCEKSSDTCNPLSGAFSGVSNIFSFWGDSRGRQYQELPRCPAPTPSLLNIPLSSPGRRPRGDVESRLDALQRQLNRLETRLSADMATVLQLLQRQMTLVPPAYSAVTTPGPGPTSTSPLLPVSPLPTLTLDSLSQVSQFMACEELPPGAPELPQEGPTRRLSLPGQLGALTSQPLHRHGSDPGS
row,Compound,"hERG current change (%, negative = inhibition) at 10uM [%]"
1,CCc1ccc(NC(=O)C(=O)NCC(O)c2ccccc2)cc1 (stereo not shown),8.25
2,CC(Sc1nnc(C2CC2)n1C1CC1)C(=O)Nc1ccccc1C#N (stereo not shown),-10
3,CCN(CC)S(=O)(=O)c1ccc(O)c(C(=O)OCC(=O)N2CCCC2)c1,11.4
4,COc1ccc(C(C(=O)NC2CCCC2)N(Cc2cccnc2)C(=O)Cc2cccs2)cc1OC (stereo not shown),-1.66
5,COc1ccccc1N(C)S(=O)(=O)c1ccc(C(=O)Nc2ccncc2)cc1,-28.6
6,CC(C)OC(=O)CC(=O)CSc1nc2c(cc1C#N)CCCCCC2,-4.33
7,C=CCNC(=O)c1onc(CSc2ccc(Cl)cc2)c1C(=O)O,15.2
8,O=C(NCc1ccc(F)cc1)c1ccc(CS(=O)Cc2ccccc2Cl)o1 (stereo not shown),-37.3
9,O=C(CCC(=O)N1CCOc2ccc(Cl)cc21)NCCCN1CCOCC1,6.57
10,COCCn1c(SCC(=O)N2CCCC2)nc2c([nH]c3ccccc32)c1=O,-61.3
11,COC(=O)COc1ccc2cccc(-n3cnnn3)c2c1,12.5
12,Cc1cc(NC(=O)C2CC(=O)N(c3ccccc3Cl)C2)no1 (stereo not shown),14.6
13,O=C(COC(=O)c1ccccn1)Nc1ccc2c(c1)OCO2,-65.5
14,COc1ccc(Cl)cc1S(=O)(=O)Oc1ccc(NC(C)=O)cc1,-51.7
15,CC(=O)c1c(C)[nH]c(C(=O)COC(=O)COc2ccccc2F)c1C,-3.3
16,COc1ccc(NC(=O)CCCn2c(=O)oc3ccccc32)cc1Cl,-12.9
17,Cc1cccc(N(Cc2cc3ccc(C)cc3[nH]c2=O)C(=O)c2ccco2)c1,-8.8
18,Cn1c(SCc2ccc([N+](=O)[O-])cc2)nnc1-c1cccnc1,-18
19,N=c1c2c(-c3ccccc3)c(-c3ccccc3)n(Cc3ccco3)c2ncn1CCCn1ccnc1,-74.3
20,Cc1ccc(-c2nc(CS(=O)CC(=O)N3CCN(c4ccccc4)CC3)c(C)o2)cc1 (stereo not shown),-31.3
21,CC(C)NC(=S)N/N=C1\CCCc2ccccc21,10.4
22,CSc1ccc(/C=C(\NC(=O)c2ccc(C)cc2)C(=O)Nc2cccc(C)c2)cc1,15.6

row,Compound,"hERG current change (%, negative = inhibition) at 10uM [%]"
1,Clc1cccc(CN2CCc3c([nH]c4ccccc34)C2)c1,-31.9
2,Cn1c2ccccc2c2cc(/C=C(\NC(=O)c3ccccc3)C(=O)O)ccc21,9.22
3,COC(=O)c1ccc2c(=O)n(CCN3CCOCC3)c(SCC(=O)NCc3ccccc3)nc2c1,-46.1
4,Nc1nc(CSC(=S)N2CCN(c3ccccc3)CC2)nc(Nc2ccc(F)cc2)n1,2.14
5,Cc1ccc(NC(=O)c2ccc(Oc3ncccn3)cc2)cc1,12.2
6,CC1CN(S(=O)(=O)c2ccc(C(=O)N(CCCN(C)C)c3nc4cc5c(cc4s3)OCCO5)cc2)CC(C)O1.Cl (stereo not shown),-28.8
7,O=C(Nc1ccc(F)c(Cl)c1)NC1CC1,13.7
8,COc1ccc(CNCCc2ccc(Cl)cc2Cl)cc1,-22.2
9,CCCCNCCOCCOc1ccccc1-c1ccccc1.O=C(O)C(=O)O,-50.1
10,S=C(NCc1ccccn1)Nc1ccc(Cl)cc1Cl,6.07
11,CCOC(=O)N1CCN(C(=O)c2ccc(CS(=O)(=O)c3ccc(OC)cc3)o2)CC1,-16
12,CSc1ccc(CN(C)C(=O)c2cc3ccccc3o2)cc1,21.2
13,CC(=O)N(\C=C/C=C/C=C1\Sc2ccccc2C1=O)c1ccccc1,-3.47
14,CC1CCN(C2=NC(=O)/C(=C/c3cccc(O)c3)S2)CC1,-18.5
15,Cc1cccc(NC(=O)CN2CCN(C(=O)c3cnn(Cc4ccccc4)c3)CC2)c1C,-87.2
16,O=c1[nH]c2ccccc2cc1CN(CC1CCCO1)S(=O)(=O)c1ccc(Cl)cc1 (stereo not shown),-75.1
17,O=c1[nH]c(CN2CCN(Cc3ccc4c(c3)OCO4)CC2)nc2ccccc12,-58.9
18,O=S(=O)(c1ccccc1)c1nc(NCc2ccccc2)sc1Cl,-9.88
19,CCCCNC(=O)c1cc([N+](=O)[O-])[nH]n1,19.1
20,CCn1c(=O)cc(SCC(=O)N2CCN(c3ccccc3F)CC2)c2ccccc21,-21.7
21,CCN(CC)CCNC(=O)c1ccc(NC(=O)c2c(C)nn(-c3ccc(F)cc3)c2Cl)cc1,-60
